# Bioassay records: PubChem, National Center for Advancing Translational Sciences (NCATS)
# Shown are actives, neighbours in structure and some others; about 8.7% of the full set was active somewhere.
# Pf growth 96h: Primary qHTS for delayed death inhibitors of the malarial parasite plastid, 96 hour incubation. P. falciparum luciferase reporter growth, 96 h. Potency, µM (top dose mostly 28.7 µM), usual class: inhibitors. 320,000 compounds, 6.9% hits. AID 504834, 2011
#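 Delayed-death screen, second-generation endpoint: infected erythrocytes, 2% hematocrit, 0.05% parasitemia final; 96 hours at 37 C, 5% CO2; luciferase detection reagent; luminescence decrease equals reduced growth.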
# AMA1-RON2 inh: qHTS for Inhibitors of AMA1-RON; Towards Development of Antimalarial Drug Lead: Primary Screen; Plasmodium falciparum AMA1 (3D7) - RON2 peptide interaction; AlphaScreen AMA1-biotinylated RON2 peptide binding; Potency, µM (series often up to 58.2 µM), usual class: inhibitors; 360,000 compounds, 0.2% hits; AID 720542, 2013; further: nearly all actives have a fitted effect of over 45% in size
#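 AMA1 (3D7) with his tag at 25 nM final met compounds first, then biotinylated RON2 peptide at 25 nM; detection used donor plus acceptor beads, 10 µg/mL apiece, read by AlphaScreen after 30 min at room temperature.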
# Pf growth 48h: Primary qHTS for delayed death inhibitors of the malarial parasite plastid, 48 hour incubation | Potency, µM (top dose mostly 28.7 µM), most hits filed as inhibitors | P. falciparum luciferase growth in erythrocytes, 48 h | 310,000 compounds, 5.9% hits
#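 Read-out is firefly luciferase luminescence from an integrated reporter in P. falciparum, so falling signal marks reduced parasite growth. Infected erythrocytes were at 2% hematocrit and 0.1% parasitemia (final) in Albumax-supplemented RPMI 1640.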
# VACV mCherry inh: qHTS for Stage-Specific Inhibitors of Vaccinia Orthopoxvirus: mCherry Reporter Primary qHTS. Vaccinia virus mCherry reporter infection, fluorescence. Potency, µM (top dose mostly 36.5 µM), hits mostly inhibitors. 310,000 compounds, 0.63% hits; calls by dose curve; tested in A549 cells; further: nearly all actives have a fitted effect of over 35% in size
# Vaccinia Venus: qHTS for Stage-Specific Inhibitors of Vaccinia Orthopoxvirus: Venus Reporter Primary qHTS; Vaccinia virus Venus reporter expression, fluorescence; Potency, µM (series often up to 36.5 µM), hits mostly inhibitors; 330,000 compounds, 0.46% hits; calls by dose curve; tested in A549 cells; further: nearly all actives have a fitted effect of over 30% in size
# Numbers stand for hits; n = inactive; u = inconclusive; x = not tested or not shown; [ ] = remark or other dose. Unless noted, the call rests on the fitted dose curve; in most records, active means well fitted curve in the direction sought with a large enough effect; inconclusive means small, poorly fitted or top-dose-only effect, or another doubt; inactive means no such curve, though single readings can be large; an effect the other way counts as inactive or inconclusive.
SMILES,Pf growth 96h,AMA1-RON2 inh,Pf growth 48h,VACV mCherry inh,Vaccinia Venus
CCn1cc(C(=O)OCC(=O)Nc2cccc(Cl)c2C)c(=O)c2ccc(C)nc21,x,x,x,n,n
O=C(c1ccc2c(c1)N(Cc1ccc(Cl)cc1)C(=O)c1ccccc1S2(=O)=O)N1CCOCC1,x,x,x,n,n
Cc1ccc(-c2nn(-c3ccc(F)cc3F)c3c2cnc2ccc(F)cc23)cc1,x,x,x,n,n
COc1ccc(OC)c2[nH]c(=O)c(CCNC(=O)c3ccc(S(=O)(=O)N(C)C)cc3)cc12,n,n,n,n,n
CNc1cncc(-c2cc(OC)ccc2OC)n1,x,n,x,n,n
Cc1cc(Cl)ccc1NC(=O)c1cc2ccccn2n1,x,x,x,n,n
CN(C)C1(CNC(=O)COc2ccc(C(C)(C)C)cc2)CCCCC1,x,x,x,u,n
N=c1c2c(-c3ccccc3)c(-c3ccccc3)oc2ncn1CCCN1CCOCC1,12µM,n,13µM,x,x
COc1cc(CNCCCN2CCOCC2)ccc1OCC(=O)Nc1cccc(C(F)(F)F)c1,u,n,1.85µM,n,n
O=C(CN1CCc2ccccc2C1)Nc1ccccc1N1CCCCCC1,x,n,13µM,x,x
O=C(CN1C(=O)CSc2ccc(S(=O)(=O)N3CCCC3)cc21)NCc1ccccc1Cl,x,x,x,n,n
CCCN1CCC(N(CCc2ccccc2)Cc2ccccc2)CC1,12µM,n,u,x,x
CC(=O)C1(C)CCC2C3C=C(C)C4=CC(=O)CCC4(C)C3CCC21C (stereo unspecified),x,n,x,n,n
COc1ccc(-n2c(CCc3ccccc3)nnc2SCC(=O)NCc2ccccc2)cc1,10µM,n,x,n,n
Cc1c(C(=O)N2CCCCCC2)c(S(=O)(=O)NCc2ccccc2)c(C)n1C,x,x,x,n,n
COc1ccc(CN2CCc3nnc(CCc4ccccc4)n3CC2)c(OC)c1C,x,x,x,n,n
Cc1c(Cl)cccc1NC(=S)NNS(=O)(=O)c1ccc([N+](=O)[O-])cc1,n,n,n,10µM,u
Cc1cc(C)n(-c2ccc(C(=O)C(C#N)c3nc4ccccc4n3C)cc2)n1 (stereo unspecified),9.28µM,n,n,n,n
Cc1cc2c(cc1S(=O)(=O)NCc1ccc(F)cc1)OCCN2C,x,x,x,n,n
O=C(NC1=C(Nc2ccc(F)cc2)C(=O)c2ccccc2C1=O)c1ccc(Cl)cc1,0.37µM,n,0.52µM,u,u
Cc1noc(C)c1S(=O)(=O)N1CCCC(C(=O)NCc2ccccc2Cl)C1 (stereo unspecified),5.86µM,n,n,x,x
COc1cccc(-c2nc3cc4c(cc3cc2CN(C(=O)c2cc(C)nn2C)C2CC2)CCC4)c1OC,x,x,x,n,n
N#Cc1ccccc1Cn1cc(/C=C/[N+](=O)[O-])c2ccccc21,n,n,9.3µM,u,u
COc1cccc(CNC(=O)Cn2nc3c(cc2=O)CCCC3)c1OC,x,x,x,n,n
COc1ccc(-c2cc3ccccc3c(=O)o2)cc1,x,n,x,n,n
SMILES,Pf growth 96h,AMA1-RON2 inh,Pf growth 48h,VACV mCherry inh,Vaccinia Venus
Cc1c(Cl)cccc1NC(=O)c1ccc2c(c1)CCN2S(=O)(=O)c1ccccc1,x,x,x,n,n
COc1ccc2nc(NC(=O)/C=C/c3ccc4c(c3)OCO4)sc2c1,1.9µM,x,n,x,x
CCC(C)NC(=O)CSc1nc2c(sc(=S)n2Cc2ccco2)c(=O)n1-c1ccccc1 (stereo unspecified),n,n,x,x,x
O=C1CC(N2CCN(S(=O)(=O)c3ccccc3F)CC2)C(=O)N1c1ccccc1F (stereo unspecified),x,32µM,x,x,x
c1ccc(-c2csc(N3CCOCC3)n2)cc1,x,n,n,x,x
NC(=O)C1CCN(C2=C(NS(=O)(=O)c3ccc(Cl)cc3)C(=O)c3ccccc3C2=O)CC1,n,u,u,x,x
O=C(/C=C/c1ccccc1Cl)NCc1ccccc1,n,n,n,x,x
COc1ccc(C(=O)C[n+]2ccc3c(c2)nc(-c2ccccc2)n3C)cc1,n,n,2.3µM,n,n
Cc1ccc(-c2cc(C(=O)N3CCCc4ccccc43)c3ccccc3n2)cc1,x,n,8.3µM,x,x
COc1ccc2c(C)nc(Nc3nc(C)cc(C)n3)nc2c1,4.65µM,n,13.1µM,x,x
CCOC(=O)c1sc(NC(=O)CN2C(=O)NC3(CCCCCCC3)C2=O)c(C(=O)OCC)c1C,9.3µM,n,8.3µM,x,x
COc1ccc(-c2nc3ccc(C(=O)NCC(OC)OC)cc3nc2-c2ccc(OC)c(OC)c2)cc1OC,n,n,4.1µM,x,x
O=C(/C=C/c1ccco1)Oc1cccc2cccnc12,5.9µM,n,5.2µM,n,u
CCN(CC)c1ccc(/C=C/C2=C3C=CC=CC3NC=C2)cc1 (stereo unspecified),x,x,x,n,n
COc1cc(OC)c2nc(C)c3c(c2c1)N(c1ccc(O)cc1)CC3,13µM,n,u,u,u
O=C(O)c1ccccc1C(=O)c1ccc(N2CCCC2)c([N+](=O)[O-])c1,11.7µM,n,n[1.15 µM],n,n
Cc1ccccc1-n1c(SCC(=O)c2c(N)n(C3CC3)c(=O)[nH]c2=O)nnc1N1CCOCC1,13.1µM,n,u,x,x
COc1cccc(-n2c(=O)c3c(C)c(C)sc3n(CC(=O)NCCc3ccc(OC)c(OC)c3)c2=O)c1,x,x,x,n,n
Cc1cccc(CSCCNC(=O)Nc2ccccc2)c1,n,n,u,n,n
COc1ccc(C(=O)c2ccc(CC(=O)O)s2)cc1,u,n,6.57µM,n,n
CC(=O)C1=C(C)NC(SCC(=O)c2cc(Cl)ccc2Cl)=C(C#N)C1c1ccco1 (stereo unspecified),9.3µM,n,9.3µM,n,n
CCOc1ccccc1OCCOc1ccc(F)cc1,n,n,n,n,n
Cc1ccccc1CN1C(=O)c2ccccc2Sc2ccc(C(=O)NCCN3CCOCC3)cc21,u,n,8.28µM,n,n
O=C(CSc1ccc(Cl)cc1)Nc1cccc(-c2nc3ncccc3o2)c1,u,n,u,n,n
COc1ccc(-c2cc(C(=O)N(C)Cc3cccc(OC)c3OC)c3ccccc3n2)cc1OC,u,n,9.28µM,n,n
SMILES,Pf growth 96h,AMA1-RON2 inh,Pf growth 48h,VACV mCherry inh,Vaccinia Venus
CC(C)(C)OC(=O)NCc1ccc(NC(=O)c2nc[nH]c2C(=O)N[C@@H](Cc2ccccc2)C(=O)OC(C)(C)C)cc1,8.28µM,n,2.33µM,u,u
O=C1CN(C(=O)COc2ccc(Br)cc2F)c2ccccc2N1,8.3µM,n,5.9µM,n,n
CN(C)c1ccc(/C=C(\NC(=O)c2ccccc2)C(=O)NCCN2CCOCC2)cc1,9.28µM,n,n,n,n
O=c1n(S(=O)(=O)c2cccc3cccnc23)c2ccccc2n1S(=O)(=O)c1cccc2cccnc12,6.6µM,n,x,x,x
CCCc1cc(=O)oc2cc(C)cc(OCC(=O)NC3CC3)c12,2.1µM,n,1.7µM,x,x
COCCn1c(SCC(=O)Nc2cccc(C(=O)OC)c2)nc2ccccc2c1=O,n,n,13.1µM,x,x
